Data from PubChem BioAssay (NCI).
The panel holds about 79,000 compounds, 15% with a hit somewhere; the sample as a whole holds those more often. The source made the active and inactive calls. No stated cut-off is given here; in the data, active means growth inhibition above about 70%; inactive means the rest.

Assays:
[1] = NCI Yeast Anticancer Drug Screen. Data for the rad50 strain (AID 155);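 further: 0% = growth of vehicle-only cultures of the same strain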; conditions: S. cerevisiae rad50 strain growth inhibition; at 50.0 µM; stronger effect = higher value
Method in brief: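 Inhibition values express reduced yeast growth in compound-treated cultures relative to vehicle-treated controls.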

[2] = NCI Yeast Anticancer Drug Screen. Data for the mec2-1 strain (AID 157); conditions: S. cerevisiae mec2-1 strain, at 50.0 µM, stronger effect = higher value
Method in brief: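 Vehicle-treated cultures served as reference for growth inhibition of compound-exposed mec2-1 yeast.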

[3] = NCI Yeast Anticancer Drug Screen. Data for the sgs1 mgt1 strain (AID 161);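 further: 0% = growth of cultures given vehicle only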; conditions: S. cerevisiae sgs1 mgt1 strain, at 50.0 µM, stronger effect = higher value
Method in brief: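 Read-out: growth inhibition vs vehicle controls. Cells: mutant yeast strain deficient in DNA damage repair.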

[4] = NCI Yeast Anticancer Drug Screen. Data for the cln2 rad14 strain (AID 165);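 further: 0% = growth equal to vehicle treated cultures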; conditions: S. cerevisiae cln2 rad14 strain, at 50.0 µM, stronger effect = higher value
Method in brief: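 Each compound was tested on cln2 rad14 yeast. Inhibition of growth was calculated against vehicle-exposed controls.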

[5] = NCI Yeast Anticancer Drug Screen. Data for the bub3 strain (AID 167); conditions: S. cerevisiae bub3 mutant strain, at 50.0 µM, stronger effect = higher value
Method in brief: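 Steps: expose the mutant yeast strain to compound; grow alongside vehicle-treated cultures; measure growth; express inhibition against the vehicle cultures.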

[6] = NCI Yeast Anticancer Drug Screen. Data for the mlh1 rad18 strain (AID 175); conditions: S. cerevisiae mlh1 rad18 strain growth inhibition; at 50.0 µM; stronger effect = higher value
Method in brief: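 Vehicle-treated cultures served as the reference for growth inhibition in a yeast strain carrying DNA damage repair alterations exposed to each compound.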

Measured: growth inhibition

CC1(C)C(=O)OC(n2ccc(=O)[nH]c2=O)C1=O (stereo unspecified)
inactive: [1] 7.15% | [2] -11.2% | [3] -7.75% | [4] -43.9% | [5] -10.8% | [6] 12.7%

CCN(CC)CCN1C(=O)C2C3C=CC(C3)C2C1=O (stereo unspecified)
inactive: [1] -15.1% | [2] -15.4% | [3] 3.25% | [4] -14.9% | [5] -3.25% | [6] -14.9%

Nc1ccc(S(=O)(=O)NNc2nc(N3CCCCC3)nc(N3CCCCC3)n2)cc1
inactive: [1] -1.3% | [2] 1.95% | [3] 10.2% | [4] 7.9% | [5] -11.7% | [6] -5%

O=C1Nc2c(Cl)cc(Cl)cc2C1=O
active: [6] 91.8%
inactive: [1] 7.9% | [2] 45.1% | [3] 37.7% | [4] -2.75% | [5] 38%

O=C([O][Sb]([O]C(=O)C(Br)Br)([c]1ccccc1)([c]1ccccc1)[c]1ccccc1)C(Br)Br
inactive: [1] 15.7% | [2] 5% | [3] 20.6% | [4] -14.2% | [5] -0.1% | [6] 36.6%

CC[n+]1ccc(-c2ccccc2)o1
inactive: [1] 3.6% | [2] 13.1% | [3] 2.25% | [4] 27.3% | [5] 28.4% | [6] -4.75%

CC#CC(O)(C(=O)OC1CCCN(C)C1)C1=CC=CCC1 (stereo unspecified)
inactive: [1] 11.7% | [2] 8.25% | [3] 13.2% | [4] 5% | [5] -1.75% | [6] 27.4%

COc1ccc(C2=NCCO2)cc1N
inactive: [1] 3.6% | [2] 0.45% | [3] -13.7% | [4] -5.5% | [5] 4.35% | [6] 11.4%

CC1=C(/C=C/C(C)=C/C=C/C(C)=C/C=C/C=C(C)/C=C/C=C(\C)C=O)C(C)(C)CCC1
inactive: [1] -18.2% | [2] 4.85% | [3] -9.4% | [4] -1.4% | [5] 4.75% | [6] 0.8%

Clc1ccccc1-c1c2ccccc2cc2c1ccc1ccccc12
inactive: [1] -12.1% | [2] -14.5% | [3] -7.75% | [4] -0.85% | [5] 5.45% | [6] -4.7%

COc1cc(C2c3cc4c(cc3OC(C)(N3CCCC3)C2C)OCO4)cc(OC)c1OC (stereo unspecified)
inactive: [1] -25.4% | [2] 6.95% | [3] -9.8% | [4] 14.2% | [5] -2.55% | [6] 0.25%

CCN(CC)CCOCCN(CC)CC
inactive: [1] 4.15% | [2] -2.2% | [3] -5.25% | [4] -44.8% | [5] 0.1% | [6] 9.55%

CCCC(O)C(=O)C(CCC)N(CC)CC (stereo unspecified)
inactive: [1] 2.5% | [2] -6.85% | [3] 6.65% | [4] 18.7% | [5] 11.1% | [6] -4.9%

CCN(CCNc1cc(OC)cc2cccnc12)CC(C)C
inactive: [1] 22.8% | [2] 9.65% | [3] 1.8% | [4] 13.8% | [5] 6.85% | [6] 17%

C=C(Cl)COc1ccc(OCC(=C)Cl)cc1
inactive: [1] 19.3% | [2] -17.1% | [3] 31.8% | [4] 22.6% | [5] 42% | [6] 1.15%

CC(C)CCCC(C)C1CCC2C3CCC4Cc5c(c6ccccc6n5C)CC4(C)C3CCC12C (stereo unspecified)
inactive: [1] -13.2% | [2] 35% | [3] -5.75% | [4] -27.8% | [5] -8.95% | [6] 21.9%

CC1C(c2ccccc2)=C(c2ccccc2)C(c2ccccc2)=C(c2ccccc2)C1c1ccccc1 (stereo unspecified)
inactive: [1] 27.6% | [2] -19.8% | [3] 2.6% | [4] -5.55% | [5] -1.2% | [6] -10.7%

O=C(Nc1c(Oc2ccc(Cl)c(Cl)c2)ccc(Cl)c1S(=O)(=O)O)Nc1c(Oc2ccc(Cl)c(Cl)c2)ccc(Cl)c1S(=O)(=O)O
inactive: [1] 22.2% | [2] -3.25% | [3] 13.9% | [4] 11.7% | [5] 22.1% | [6] 22.2%

C/C(=N\n1cc(-c2ccccc2)nc1N)c1ccccc1
inactive: [1] -2.8% | [2] 4.2% | [3] 6% | [4] 13.5% | [5] 20.6% | [6] 13.1%

CCCCN(CCCC)CC(O)C=O (stereo unspecified)
inactive: [1] -7.95% | [2] -3.95% | [3] -0.5% | [4] -4.85% | [5] -8.4% | [6] 2.95%

NC(=O)NNCc1ccccc1
inactive: [1] -9.35% | [2] -0.3% | [3] -27.2% | [4] -17.4% | [5] -5.6% | [6] -53.8%

CC(C)(C)C1=NC(S)NC(CCC(=O)Nc2ccccc2[N+](=O)[O-])=C1 (stereo unspecified)
inactive: [1] 0.4% | [2] -8.85% | [3] -0.4% | [4] 14.2% | [5] 8.05% | [6] -7.4%

CCc1c(C)[nH]c2c1C(=O)CCC2
inactive: [1] 15.6% | [2] -4.65% | [3] 38.1% | [4] 18.1% | [5] 24.9% | [6] 46.9%

CCNC(=O)c1csnn1
inactive: [1] -6.55% | [2] -5.6% | [3] -5.95% | [4] 12.5% | [5] -18.1% | [6] 2%

NC(=O)CC(NC(=O)C(F)(F)F)C(=O)O (stereo unspecified)
inactive: [1] -15.3% | [2] -22.9% | [3] -13.4% | [4] -6.85% | [5] -14.2% | [6] -24.2%

COc1cc(OC)cc(Oc2nc3ccc(C(F)(F)F)cc3nc2-c2ccccc2)c1
inactive: [1] -33.1% | [2] -44.8% | [3] -7.85% | [4] -28.3% | [5] -27.4% | [6] -14.3%

O=c1[nH]cnc2c1ncn2C1CCC(CO)O1 (stereo unspecified)
inactive: [1] -11% | [2] 14.6% | [3] 11.3% | [4] -0.1% | [5] 1.85% | [6] -8.85%

Cc1cc(C)c(N)cc1C
inactive: [1] 3.9% | [2] 13% | [3] -20.4% | [4] -43.5% | [5] -2.2% | [6] -2.5%

Nc1ccc2nc3c4ccccc4c(O)n3nc2c1
inactive: [1] -18.5% | [2] -9.15% | [3] -18.6% | [4] -47.9% | [5] -6.2% | [6] 14.6%

CC(CO)N1CCCCCC1 (stereo unspecified)
inactive: [1] -20.4% | [2] -15.7% | [3] 5.9% | [4] -17.7% | [5] 10.7% | [6] -9%

C[Si](C)(C)CCCn1ccc(=O)[nH]c1=O
inactive: [1] 45.6% | [2] 7.45% | [3] 27.8% | [4] -8.15% | [5] 29.4% | [6] -26.3%

Cc1cccc2c(N)c3cccc(C(=O)NCC[N+](C)(C)[O-])c3nc12
inactive: [1] 8.7% | [2] -13.3% | [3] 11.1% | [4] 31% | [5] 18.4% | [6] 20.6%

CSc1nc(SC)c(Cl)c(C(Cl)Cl)n1
active: [5] 74.8% | [6] 75%
inactive: [1] 32.2% | [2] 59.2% | [3] 68.8% | [4] 7.3%

CC(=O)c1cccc(NC(=O)C(=O)C(C(=O)c2ccccc2F)C2OC(=O)c3ccccc32)c1 (stereo unspecified)
inactive: [1] 9.2% | [2] -7.2% | [3] -5.45% | [4] 3.7% | [5] -6.2% | [6] -4.05%

N#CC(/C(=N/NC(=O)C(=O)NN)C(=O)NC12CC3CC(CC(C3)C1)C2)c1ccccc1 (stereo unspecified)
inactive: [1] 16.1% | [2] 10.8% | [3] 1% | [4] 1.4% | [5] 30.6% | [6] -2.05%

C=C(C)C(O)CC (stereo unspecified)
inactive: [1] 24.6% | [2] -30.7% | [3] 15.3% | [4] 4.3% | [5] 10.9% | [6] 20.4%

CNC(=O)SCC(N)C(=O)O (stereo unspecified)
inactive: [1] 1.25% | [2] -4.85% | [3] -8.3% | [4] -16.4% | [5] -0.9% | [6] 2%

O=C(COC(=O)c1cccc([N+](=O)[O-])c1)c1ccc(Br)cc1
inactive: [1] 6.55% | [2] 20.3% | [3] 1.55% | [4] -16.2% | [5] 7.3% | [6] 5.8%

Cc1nc(C(N)=S)sc1C(=O)CC(=O)C(=O)Nc1ccccc1[N+](=O)[O-]
inactive: [1] 0.15% | [2] -9% | [3] 10.8% | [4] 7% | [5] 17.4% | [6] 1.95%

c1ccc(SCc2ccc3c(c2)OCO3)cc1
inactive: [1] 27.4% | [2] 1.4% | [3] 18.2% | [4] 9.25% | [5] 18.8% | [6] 16.8%

COc1ccc2c(c1C)OC(C)C2=O (stereo unspecified)
inactive: [1] 9.65% | [2] 5.05% | [3] -3.9% | [4] -21.1% | [5] -15.9% | [6] 0.7%
